Structures are written as SMILES. The panel holds about 83,000 compounds, 20% with a hit somewhere; the sample as a whole holds those more often.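 96-well plates, one dose, 48 hours. Percent growth reported; active if below 10.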 Values without a mark were called inactive. Activity calls are given as the source filed them.

The first test concerns IGROV1 ovarian. The experiment in a line: NCI-60 one-dose screen, 48 h (100 = growth as untreated, 0 = no growth, -100 = all killed). As to conditions: 10 µM.
For `O=C(/C=C/C=C/c1c(C2CC2)nc2ccccc2c1-c1ccc(F)cc1)c1cccs1`, the growth was 19.1%. As to `CC(=O)[C@H]1CC[C@]2(C)[C@@H]1CC[C@@H]1[C@@]3(C)CC(CCC#N)(CCC#N)C(=O)C(C)(C)[C@@H]3CC[C@]12C`, the growth is 98.4%. For `CCNCC(=O)Nc1ccc(C(=O)OCC)cc1`, the growth is 99.3%. Still for that read-out and setting: then `S=C(NCc1ccccc1)NCc1ccccc1`, with 97.4%.

Turning to `NNC(=O)Oc1c(Cl)cc(Cl)cc1[N+](=O)[O-]`, the growth is 101%. `CN1CCN(CCC(=O)Nc2cccc(-n3cc(-c4ccncc4)c(-c4ccc(Cl)c(O)c4)n3)c2)CC1`: the growth was 55.8%. In the case of `O=S(=O)(O)c1cccc(Nc2ccc3ccccc3c2)c1`, the growth was 84.4%. `CCN(CC)CCOc1ccc2c(c1O)C(=O)c1ccccc1C2=O`: the growth is 97.3%. With `S=C(SSC(=S)N(c1ccccc1)c1ccccc1)N(c1ccccc1)c1ccccc1`, the growth was 111%.

As for `CN1CCN(CC(=O)Nc2cccc(-n3cc(-c4ccncc4)c(-c4ccc(Cl)c(O)c4)n3)c2)CC1`, the growth was 57.5%.

In another test the test system is OVCAR-3 ovarian. The description is as above. As to conditions: 10 µM.
With `CCc1ccc(-c2ccc(-n3nc(C)c4c(N)nc(Cc5ccccc5)nc43)cc2)cc1`, the growth is 80%.

Turning to `O=C(Nc1ccc(F)cc1)c1cc2ccccc2cc1O`, the growth is 84.6%. `Nc1nccc(OCCO)n1`: the growth was 105%. The same measure, in the same setting: then `O=C(CCCCNC(=O)c1nc(-c2ccccc2)n(-c2ccccc2)n1)NO`, with 70.1%. Regarding `COc1cc(-c2nn(-c3ccc(NC(=O)NCCNS(=O)(=O)c4ccc(F)cc4)cc3)cc2-c2ccncc2)ccc1Cl`, the growth is 7.55% (active). Still for that read-out and setting: then `O=C(Nc1ccc2c(O)cc(S(=O)(=O)O)cc2c1)c1ccc([N+](=O)[O-])cc1`, with 104%; and `COC(=O)C1(O)NC(=C(C#N)C#N)C(C#N)=C1C(=O)c1ccc(OC)c(OC)c1` (stereo not given), with 107%; and `C=CCn1c(SCC(=O)Nc2ccc(C(=O)/C=C/c3ccc(OC)cc3)cc2)nnc1-c1ccc(OC)c(OC)c1`, with 89.6%.

Consider `COc1cc(NC(=O)Nc2cnc(Nc3ccc(N4CCOCC4)cc3)nc2Oc2cccc(OC)c2)cc(OC)c1`, for which the growth is 41.7%. The same measure, in the same setting: then `O=C(CCl)Nc1ccc(Cc2ccc(NC(=O)CCl)cc2)cc1`, with -32.8% (active). Same read-out and setting: then `Cc1cc(SCc2ccccc2)nc(N)n1`, with 123%; and `Cc1nn(-c2ccc(-c3ccc(OC(F)(F)F)cc3)cc2)c2nc(Cc3ccccc3)nc(N)c12`, with 46.5%; and `O=C(Nc1nc(-c2ccccc2)nc2c1sc(=S)n2-c1ccccc1)C(F)(F)F`, with 105%.

As for `S=c1cnc2ccccc2[nH]1`, the growth was 106%. As to `O=C(CSc1nnc(-c2ccc(Cl)cc2)o1)Nc1ccc(C(=O)/C=C/c2ccc(Cl)cc2)cc1`, the growth was 103%. As to `CN(C)CCN(Cc1ccccc1)c1ccc2ccccc2n1`, the growth was 103%.

On to `CCN(CC)CCOc1cccc2c1C(=O)c1cccc(OCCN(CC)CC)c1C2=O`, for which the growth is 47%. As for `O=C(NCCCNS(=O)(=O)c1ccc(Cl)cc1)Nc1ccc(-n2cc(-c3ccncc3)c(-c3ccc(Cl)c(O)c3)n2)cc1`, the growth is 50%. Take `C1CN(CC2CCC(CN3CCOCC3)O2)CCO1` (stereo not given): the growth was 112%.

Turning to `NC(N)=N/N=C(\c1ccccc1)C(O)c1ccccc1` (stereo not given), the growth was 111%.

On to `N#CC1=C(N)Oc2cc(N)ccc2C1c1cccnc1` (stereo not given), for which the growth is 96.6%. For `CCOC(=O)c1cc(C(=O)c2cc(OC)cc(OC)c2)n2nc(C)ccc12`, the growth was 1.01% (active). The same measure, in the same setting: under `COc1cc(C)ccc1Oc1nc(Nc2ccc(N3CCOCC3)cc2)ncc1NC(=O)Nc1cc(C(F)(F)F)cc(C(F)(F)F)c1` stands 51.9%; under `COc1ccc(/C=C2\CCCC3C2=Nc2ccccc2NC3c2ccc(OC)cc2)cc1` (stereo not given), 86.8%.

Turning to `CCN(CC)CC(=O)N(CC)c1ccc(C)c(Cl)c1`, the growth was 102%. The same measure, in the same setting: under `O=C(CC(CC(=O)c1ccccc1)c1ccccc1O)c1ccccc1` stands 94.3%; under `C=C(C)[C@@H]1CC[C@]2(COCCC#N)CC[C@]3(C)[C@H](CC[C@@H]4[C@@]5(C)Cc6c([nH]c7ccccc67)C(C)(C)[C@@H]5CC[C@]43C)[C@@H]12`, 93.9%. As to `Fc1ccc2[nH]cc(-c3nc(-c4ccsc4)cs3)c2c1`, the growth was 99.8%. As to `COc1cc(-c2nn(-c3cccc(NC(=O)CCN4CCN(Cc5ccccc5)CC4)c3)cc2-c2ccncc2)ccc1Cl`, the growth is 7.04% (active). The same measure, in the same setting: under `Cc1cc(=O)n2nnc3cc(Cl)c(Cl)cc3n12` stands 77.8%. Regarding `O=C(/C=C/C=C/c1c(C2CC2)nc2ccccc2c1-c1ccc(F)cc1)c1cccs1`, the growth is -2.17% (active). Same read-out and setting: under `CC(=O)[C@H]1CC[C@]2(C)[C@@H]1CC[C@@H]1[C@@]3(C)CC(CCC#N)(CCC#N)C(=O)C(C)(C)[C@@H]3CC[C@]12C` stands 107%; under `CCNCC(=O)Nc1ccc(C(=O)OCC)cc1`, 99.9%. On to `S=C(NCc1ccccc1)NCc1ccccc1`, for which the growth is 98.5%.

With `NNC(=O)Oc1c(Cl)cc(Cl)cc1[N+](=O)[O-]`, the growth is 107%.

Take `CN1CCN(CCC(=O)Nc2cccc(-n3cc(-c4ccncc4)c(-c4ccc(Cl)c(O)c4)n3)c2)CC1`: the growth was 14.4%.

With `O=S(=O)(O)c1cccc(Nc2ccc3ccccc3c2)c1`, the growth was 97.5%. As for `CCN(CC)CCOc1ccc2c(c1O)C(=O)c1ccccc1C2=O`, the growth is 94.7%. On to `S=C(SSC(=S)N(c1ccccc1)c1ccccc1)N(c1ccccc1)c1ccccc1`, for which the growth is 102%. Turning to `CN1CCN(CC(=O)Nc2cccc(-n3cc(-c4ccncc4)c(-c4ccc(Cl)c(O)c4)n3)c2)CC1`, the growth was 12.8%.

The record behind these values is PubChem BioAssay (NCI).
